Screens (PubChem BioAssay)
An excerpt weighted towards active compounds, which were near 3.4% of everything screened.
GPR151 activ: activates the human receptor GPR151; Q8TDV0; 650,000 tested, 1% active; activation, % at 11.2 µM; PathHunter beta-arrestin GPR151 cells, luminescence; in the data active = activation above about 4.9%;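 also: 0% = median of compound wells and 100% = cells with positive control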
TEAD-YAP block: TEAD-YAP interaction inhibition | inhibition, % at 9.12 µM | 640,000 tested, 1.4% active | HEK-TIYL cells, TEAD-Gal4/YAP UAS-luciferase luminescence; in the data active = inhibition above about 32%;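 also: 0% = median of test compound wells and 100% = reference inhibitor wells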
FBW7 activator: human FBW7 E3 ligase activation, primary screen. Q969H0. AlphaScreen FBW7–phospho-cyclin E peptide binding, activator screen. normalized activity (activation), % at 26.1 µM. 650,000 tested, 0.13% active; in the data active = normalized activity above about 1.9%;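 also: purified mutant Fbw7 with reduced substrate affinity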
Target sequence (Q969H0 whole entry, looked up): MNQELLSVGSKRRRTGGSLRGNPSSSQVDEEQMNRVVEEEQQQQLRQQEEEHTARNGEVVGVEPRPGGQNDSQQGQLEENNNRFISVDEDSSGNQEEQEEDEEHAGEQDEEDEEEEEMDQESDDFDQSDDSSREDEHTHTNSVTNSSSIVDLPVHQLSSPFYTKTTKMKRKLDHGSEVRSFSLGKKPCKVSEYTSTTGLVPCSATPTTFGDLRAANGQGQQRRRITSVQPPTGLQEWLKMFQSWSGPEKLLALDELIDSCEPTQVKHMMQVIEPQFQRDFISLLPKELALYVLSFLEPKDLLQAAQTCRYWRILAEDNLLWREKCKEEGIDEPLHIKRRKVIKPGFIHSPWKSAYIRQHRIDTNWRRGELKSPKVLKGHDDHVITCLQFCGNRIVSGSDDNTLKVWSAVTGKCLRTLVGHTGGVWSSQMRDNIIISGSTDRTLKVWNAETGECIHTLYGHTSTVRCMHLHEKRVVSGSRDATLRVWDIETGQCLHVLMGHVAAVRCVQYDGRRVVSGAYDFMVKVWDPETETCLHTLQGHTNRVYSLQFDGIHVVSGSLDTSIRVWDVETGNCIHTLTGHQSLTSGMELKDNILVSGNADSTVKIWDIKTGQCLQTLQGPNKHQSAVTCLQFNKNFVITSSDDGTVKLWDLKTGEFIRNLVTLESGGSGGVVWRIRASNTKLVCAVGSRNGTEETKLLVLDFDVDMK
MITF inh: blocks human microphthalmia-associated transcription factor. inhibition, % at 2.6 µM. AID 1259374. 650,000 tested, 0.91% active. AlphaScreen MITF homodimerization, bead proximity signal. O75030; in the data active = inhibition above about 50%;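 also: 0% = vehicle wells with protein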
Starred values were filed as active, the others as inactive; . = not tested or not shown.

SMILES	GPR151 activ	TEAD-YAP block	FBW7 activator	MITF inh
CN(C)c1ccc(/C=N/NC(=O)c2cccc(O)c2)cc1	-6	60*	0	-4
O=C(Cc1cccc2ccccc12)NNC(=O)c1ccc([N+](=O)[O-])cc1	0	2	0	-8
Nc1cccc(-c2nc(Nc3ccccc3)c3ncn(-c4ccsc4)c3n2)c1	0	49*	0	1
CCCNc1nc(Nc2cc(OC)c(OC)c(OC)c2)nc2c1ncn2-c1ccccc1	-1	-5	0	16
COc1cc(CO)ccc1OCc1cccc(C(=O)O)c1	-10	74*	0	9
COc1cc(C(=O)N2c3ccccc3-c3c(ssc3=S)C2(C)C)cc(OC)c1OC	2	61*	0	31
Clc1ccc2nc(-c3ccccc3)cn2c1	-9	77*	0	12
CCOC(=O)C1CCN(C(=O)c2cc(-c3ccccc3)n[nH]2)CC1	0	-16	0	1
COc1ccc(Cl)cc1C(=O)N1CCN(c2ccccc2OC)CC1	-1	54*	0	6
O=C(Cc1c[nH]c2ccccc12)Nc1nnc(C2CC2)s1	-1	34*	0	-1
O=C1NN(c2ccccc2)C(=O)/C1=C/c1ccc([N+](=O)[O-])o1	-1	7	0	79*
CCCCOc1ccc(C(=O)NO)cc1OC	-1	40*	0	-7
Cc1ccccc1C(=O)/C=c1\[nH]c(=O)/c(=C\c2cccc(O)c2)s1	0	57*	0	4
CC(C)n1cnc2c(NCc3nc4ccccc4[nH]3)nc(Nc3ccccc3)nc21	-1	64*	0	-5
CC(=O)c1ccc(NS(=O)(=O)c2cc(C(=O)O)ccc2Cl)cc1	-1	6	0	3
Cc1ccc(Cn2c(-c3nonc3N)nc3ccccc32)cc1	0	-9	0	-4
CC(=O)Nc1cccc(-c2cnc3c(NCC(C)C)nccn23)c1	-2	65*	0	11
CN1Cc2ccccc2CC1C(=O)NCC1CCC2(CCN(Cc3ccccn3)CC2)O1 (configuration not stated)	1	-10	0	2
CCOc1ccc(C2C=C(c3ccc(CC)cc3)Nc3ncnn32)cc1OC (configuration not stated)	0	37*	0	27
CC1CN(Cc2cc([N+](=O)[O-])c3cccnc3c2O)CC(C)O1 (configuration not stated)	-1	54*	-1	84*
Cc1ccc(C)n1-c1ccccc1N	2	51*	1	-7
CSCCCNC(=O)CC1C(=O)NCCN1Cc1ccccc1C(F)(F)F (configuration not stated)	0	-1	0	0
O=C(c1ccc(-c2nnc(-c3ccccc3)o2)cc1)N1CCOCC1	-10	43*	0	-14
Oc1ccc(Br)cc1CN1CCN(CC2CC3C=CC2C3)CC1 (configuration not stated)	0	3	0	39
CC(C)c1ccc(C(Nc2ccccn2)c2ccc3cccnc3c2O)cc1 (configuration not stated)	1	63*	0	18
SMILES	GPR151 activ	TEAD-YAP block	FBW7 activator	MITF inh
Cc1cc2nnc(SCCC(=O)Nc3sc4c(c3C#N)CCCC4)n2c2ccccc12	-1	-4	0	0
CCCNc1cc(-c2c(C)nn(C)c2C)nc(N)n1	1	40*	0	-7
Oc1ccc2oc(-c3ccccc3)nc2c1	-3	49*	0	7
CCn1c2cc(C)oc2c2cnn(CC(=O)N(C)OC)c(=O)c21	2	-26	0	-6
COc1ccccc1CNS(=O)(=O)c1ccc(F)c(C(=O)Nc2ccc(Cl)cc2)c1	2	7	0	1
CCc1ccc(-c2cc(C(=O)N3CCCCC3)c3ccccc3n2)cc1	-1	-31	0	8
COc1ccccc1N1CCN(c2ccc(-c3ccccc3)nn2)CC1	-5	88*	0	3
O=C1NC(=O)N(Cc2ccccc2)C(=O)/C1=C/c1ccc(Br)o1	-1	11	-1	58*
O=C(Cc1noc2ccccc12)Nc1cccc(-c2ccc(N3CCCC3)nn2)c1	0	48*	0	6
CCCCNc1ncnc2c1c(-c1ccccc1)cn2-c1ccc(Br)cc1	0	-7	1	21
Cc1ccc2c(c1)-c1c(ssc1=S)C(C)(C)N2C(=O)c1ccncc1	-2	55*	-1	27
COc1cc(CNC23CC4CC(CC(C4)C2)C3)ccc1OCC(=O)NC(C)(C)C	0	1	0	11
COc1ccc(/C=N/NC(=O)COc2ccc(OC)cc2Br)c(O)c1	-1	8	0	-2
CC(C)CCCC(C)Nc1ncnc2sccc12 (configuration not stated)	2	48*	0	14
COc1ccc(Cn2c(-c3nonc3N)nc3ccccc32)cc1	1	-6	0	0
CC(Oc1ccccc1F)C(=O)Nc1cccc(-c2ccc(N3CCOCC3)nn2)c1 (configuration not stated)	-2	42*	0	16
O=C(c1cc(Cc2ccccc2)no1)N1CCSCC1	0	-1	0	-8
Cc1oc(-c2ccc(Cl)cc2)nc1CN1CCCC(C(=O)NCc2cccnc2)C1 (configuration not stated)	-1	46*	1	12
COc1ccc(C)cc1S(=O)(=O)NC1CCCCC1C (configuration not stated)	2	-6	0	-5
O=[N+]([O-])c1ccccc1OCCCOc1ccccc1[N+](=O)[O-]	2	-71	0	12
CC(=O)Nc1ccc(NC(=O)COc2ccc(Br)cc2Cl)cc1	-1	-18	0	-9
C=Cc1c(C)c2cc3nc(cc4[nH]c(cc5nc(cc1[nH]2)C(C)=C5CCC(=O)O)c(CCC(=O)OC)c4C)[C@@]1(C)C3=CC=C(C(=O)OC)C1C(=O)OC (some centres not stated)	2	.	0	-35
O=C1CCC(C(=O)OCc2nc3ccccc3s2)N1 (configuration not stated)	2	-11	0	-3
CCc1ccc(-c2cc(C(=O)N3CCN(c4ncccn4)CC3)c3ccccc3n2)s1	1	33*	0	-14
Nc1ccc(-c2ccc(-c3ccc(N)cc3)cc2)cc1	-1	74*	43*	11
SMILES	GPR151 activ	TEAD-YAP block	FBW7 activator	MITF inh
COc1ccc(Br)cc1CN1CCCC(C(N)=O)C1 (configuration not stated)	1	3	0	-3
CCC(C)NC(=O)CCn1c(-c2ccc(OC)cc2)cc(C(C)=O)c1C (configuration not stated)	0	-6	0	-11
CCC(C)N1C(=O)Cc2c1nc(N)c1c(N)nc(N3CC(C)OC(C)C3)c(C#N)c21 (configuration not stated)	-1	3	0	9
C/C(=N\NC(=O)c1cc2c(s1)CCCC2)c1ccccc1O	0	-14	0	-11
Nc1nnc(CC(=O)N/N=C\c2ccc(O)c(O)c2)s1	1	4	0	52*
COCCNC(=O)CN(C(=O)CCC(=O)Nc1ccccn1)c1ccc2c(c1)OCO2	-1	-5	0	8
CCOC(=O)c1sc(N)c(C(=O)Nc2ccccc2OC)c1C	0	54*	0	2
O=C(NCCc1ccc(O)cc1)c1ccc2nc(Nc3ccc(-n4ccnc4)cc3)sc2c1	2	3	0	2
Fc1ccccc1NC(=S)NCCN1CCOCC1	0	-3	0	20
Oc1ccc(CN2CCN(c3ccccc3F)CC2)c2cccnc12	1	-2	-1	20
